Compound activity from PubChem.
DRD3 antagonist: blocks the human D3 dopamine receptor; P35462; D3R cells, DiscoveRx beta-arrestin luminescence, antagonist mode; hits give low values; max response, negative = inhibition, %; 2.5% of 360,000 active; in the data active means max response below about -50%; further: on the % scale 0 is the no-effect control and ±100 the full control effect
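Cells expressing the human receptor were seeded at 1500 cells/well, incubated overnight at 37 degrees C in 5% CO2, then exposed to library compounds with dopamine controls for 90 minutes at 37 degrees C before luminescent detection.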
TSHR antagonist: human thyrotropin receptor antagonism; P16473; TSHR-expressing cells, TSH-stimulated cAMP HTRF, 2 h; hits give low values; activity change, negative = inhibition, % at 11.5 µM; 0.2% of 330,000 active; AID 504810;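 active means activity change below a set negative limit, meaning inhibition stronger than a set level, cut at about -70% in these data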; further: on the % scale 0 is the no-effect control and ±100 the full control effect
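TSHR-expressing cells, 200/well, pre-treated with compound, then stimulated with EC80 TSH (4nM final) for 2 hours at 37 deg C. cAMP measured by competitive HTRF: anti-cAMP cryptate antibody in lysis buffer plus cAMP-d2, read after 30 minutes at room temperature.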
B2AR arrestin: beta2AR (human) beta-arrestin recruitment activity | P07550 | beta-arrestin recruitment to beta2AR, cell-based reporter | Potency, µM (titrated, usually from 46.1 µM), for inactives: top-dose activation, usual class: activators | 0.02% of 330,000 active; active means well fitted activation curve with a large enough effect;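 further: potency means the concentration at half of the fitted maximal effect; 0% = DMSO controls and full agonism = EC100 isoproterenol or metaproterenol; nearly all actives have a fitted effect of over 65% in size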
Target sequence (P07550 whole entry, looked up): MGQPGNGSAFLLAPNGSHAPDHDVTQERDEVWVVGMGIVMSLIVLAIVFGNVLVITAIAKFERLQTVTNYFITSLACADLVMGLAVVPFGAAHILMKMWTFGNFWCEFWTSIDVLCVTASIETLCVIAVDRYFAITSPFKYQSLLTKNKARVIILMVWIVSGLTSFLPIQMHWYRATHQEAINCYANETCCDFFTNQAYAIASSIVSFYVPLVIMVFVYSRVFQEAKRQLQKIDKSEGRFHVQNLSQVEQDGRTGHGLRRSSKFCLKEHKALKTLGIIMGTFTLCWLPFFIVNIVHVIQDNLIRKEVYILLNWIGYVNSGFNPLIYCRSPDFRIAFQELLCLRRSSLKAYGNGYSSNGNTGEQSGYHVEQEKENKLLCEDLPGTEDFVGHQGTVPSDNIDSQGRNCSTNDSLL
DRD3 agonist: activates the human D3 dopamine receptor. AID 652048. D3R DiscoveRx beta-arrestin cells, luminescence, 90 min. 0.58% of 410,000 active. max activation, %; in the data active means max activation above about 30%; further: 0% is about no effect
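Cells at 1500/well, incubated overnight, then treated with pinned compounds (dopamine as control) for 90 min at 37 degrees C. DiscoveRx reagent added for 30 - 60 minutes at room temperature; luminescence read.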
* = called active by the depositor. Compounds with a hit are over-represented: about 2.9% of the library has one in this group of screens.

What do the screens show for `OCC1(CC2CCCCO2)CCN(C/C=C/c2ccccc2)CC1` (centres undefined)?
DRD3 antagonist: -68*; TSHR antagonist: 31; B2AR arrestin: 0%; DRD3 agonist: -13

Results for COCCn1c(C)cc(O)c(C(c2ccc(Cl)cc2)N2CCCCC2)c1=O (centres undefined) ?
DRD3 agonist: 3

Results for CCc1ccc(NC(=O)CC2C(=O)N(c3ccc(Cl)cc3)C(=O)N2C2CCCC2)cc1 (centres undefined) ?
DRD3 agonist: -1

How did C=CCc1cc(Cl)ccc1OCCNCCCOC do in these assays?
DRD3 antagonist: -59*; TSHR antagonist: 7; B2AR arrestin: 0%; DRD3 agonist: -25

What do the screens show for `O=C(Cc1ccccc1)Nc1ccccc1N1CCCC1`?
DRD3 antagonist: -21; TSHR antagonist: -3; B2AR arrestin: 0%; DRD3 agonist: -7

How did CCOc1ccc(S(=O)(=O)Nc2cccc(OC)c2)c2cccnc12 do in these assays?
DRD3 agonist: -1

What do the screens show for `CC(=O)c1ccc(NC(=O)c2ncn(-c3ccccc3)n2)cc1`?
DRD3 agonist: -5

Results for CCN1CCN(C(=O)c2ccc(NS(=O)(=O)c3ccccc3)cc2)CC1 ?
DRD3 antagonist: 19; TSHR antagonist: 2; B2AR arrestin: 0%; DRD3 agonist: -15

What do the screens show for `CCC1Nc2ncnc(N3CCN(c4ccccc4)CC3)c2N(Cc2ccc(C)cc2)C1=O` (centres undefined)?
DRD3 antagonist: -139*; TSHR antagonist: -21; B2AR arrestin: 0%; DRD3 agonist: -61

Results for N=c1n(CCO)c2ccccc2n1Cc1ccccc1F ?
DRD3 agonist: -11

Results for CCOC(=O)C1(Cc2ccccc2)CCN(Cc2cnn(-c3ccccc3)c2)CC1 ?
DRD3 antagonist: -63*; TSHR antagonist: 7; B2AR arrestin: -1%; DRD3 agonist: -9

How did C[C@H](CO)N1C[C@H](C)[C@@H](CN(C)Cc2ccc(C(=O)O)cc2)Oc2c(NC(=O)C3CC3)cccc2C1=O do in these assays?
DRD3 antagonist: 15; TSHR antagonist: 5; B2AR arrestin: -1%; DRD3 agonist: 0

What do the screens show for `COc1ccc(Cl)cc1Nc1nc(C)cc(=O)[nH]1`?
DRD3 antagonist: -81*; TSHR antagonist: -2; B2AR arrestin: 0%; DRD3 agonist: -15

Results for COc1ccccc1OCc1nnc(-c2ccccc2)o1 ?
DRD3 agonist: 8

Results for CCOC(=O)C1=C(CSc2nccn2C)NC(=O)NC1c1cc(C)ccc1C (centres undefined) ?
DRD3 antagonist: -3; TSHR antagonist: 4; B2AR arrestin: -1%; DRD3 agonist: -9

How did COc1ccc(C(=O)NC(=S)NNC(=O)Cc2cccs2)cc1 do in these assays?
DRD3 antagonist: -67*; TSHR antagonist: 2; B2AR arrestin: 0%; DRD3 agonist: 1

What do the screens show for `CCC(C)(C)OC(=O)N[C@@H](Cc1c[nH]c2ccccc12)C(=O)N[C@@H](CCSC)C(=O)N[C@@H](CC(=O)O)C(=O)N[C@@H](Cc1ccccc1)C(N)=O`?
DRD3 agonist: 10

What do the screens show for `Cc1noc(C)c1C(=O)Nc1sc2c(c1C(N)=O)CCC2`?
DRD3 antagonist: 2; TSHR antagonist: 13; B2AR arrestin: 5%; DRD3 agonist: 9

How did C(=C\c1ccccc1)/CN1CCN(C(c2cc3ccccc3o2)c2nnnn2-c2ccc3c(c2)OCCO3)CC1 (centres undefined) do in these assays?
DRD3 antagonist: -89*; DRD3 agonist: -21

How did Cc1ccc(C(=S)N2CCN(Cc3ccccc3)CC2)s1 do in these assays?
DRD3 antagonist: -69*; TSHR antagonist: 0; B2AR arrestin: 0%; DRD3 agonist: -10

How did Cc1ccc(OCC(=O)Nc2ccc(S(=O)(=O)N(C)C3CCN(C)CC3)cc2)c(C)c1 do in these assays?
DRD3 antagonist: 1; TSHR antagonist: 20; B2AR arrestin: 0%; DRD3 agonist: -7

How did Cc1cc(C)c2c(CC(=O)Nc3nnc(CC(C)C)s3)coc2c1 do in these assays?
DRD3 agonist: 2

What do the screens show for `O=S(=O)(c1ccc(OCC(O)CN2CCC(Cc3ccccc3)CC2)cc1)N1CCOCC1` (centres undefined)?
DRD3 antagonist: -59*; TSHR antagonist: -2; B2AR arrestin: 0%; DRD3 agonist: -32

How did NC(=O)NC(CC(=O)NCCCc1ccccc1)c1ccc(Cl)cc1 (centres undefined) do in these assays?
DRD3 antagonist: -55*; TSHR antagonist: -6; B2AR arrestin: 0%; DRD3 agonist: -24

What do the screens show for `Cc1cccnc1C(NC(=O)C1CCN(Cc2ccc(Oc3ccccc3)cc2)CC1)c1ccc(F)cc1` (centres undefined)?
DRD3 antagonist: -67*; DRD3 agonist: -14

What do the screens show for `Cc1ccc(-c2noc(-c3nnn(CC(=O)Nc4cc(C)cc(C)c4)c3N)n2)cc1`?
DRD3 agonist: 5

What do the screens show for `COc1ccc(-c2csc(NCc3ccco3)n2)cc1C`?
DRD3 antagonist: 0; TSHR antagonist: -19; B2AR arrestin: 0%; DRD3 agonist: -7

Results for Cc1cccc(C)c1NC(=O)CSc1nc2ncccc2o1 ?
DRD3 agonist: 6

How did CCCCc1cc(=O)oc2cc(OCC(=O)NC3CCN(Cc4ccccc4)CC3)ccc12 do in these assays?
DRD3 antagonist: -54*; TSHR antagonist: -1; B2AR arrestin: 0%; DRD3 agonist: -15

What do the screens show for `COc1ccc2c(CN3CCCC3)cc(=O)oc2c1`?
DRD3 antagonist: 5; DRD3 agonist: -10

What do the screens show for `Cc1ccc(NC(=O)c2c(C)oc3ncnc(N4CCCCC4)c23)c(C)c1`?
DRD3 agonist: -16

How did COc1ccccc1CNC(=O)CCC1N=C2c3ccccc3N=C(SCC(=O)Nc3ccc(F)cc3)N2C1=O (centres undefined) do in these assays?
DRD3 agonist: -8

What do the screens show for `CS(=O)(=O)NCCCNc1ccc(C(F)(F)F)cc1[N+](=O)[O-]`?
DRD3 antagonist: -3; TSHR antagonist: 8; B2AR arrestin: -1%; DRD3 agonist: -10

What do the screens show for `CCOc1ccccc1CNC(=O)CCCn1c(=O)c2cccn2c2ccc(F)cc21`?
DRD3 agonist: 5

What do the screens show for `O=C(NCc1ccccc1Cl)c1cccc2c1C(=O)c1ccc(-c3ccc(OC(F)(F)F)cc3)cc1S2(=O)=O`?
DRD3 antagonist: 54; TSHR antagonist: -1; B2AR arrestin: 0%; DRD3 agonist: 31*

Results for Cc1cc(C)n(-c2nc3cc(Cl)ccc3nc2Nc2ccc(CC(=O)O)cc2)n1 ?
DRD3 agonist: -1

What do the screens show for `COc1cccc(CNC(=O)CCCSc2ccccc2)c1`?
DRD3 antagonist: 0; TSHR antagonist: 6; B2AR arrestin: 0%; DRD3 agonist: 14

What do the screens show for `O=C(Nc1ccccc1Cl)N1CCCN(c2nc(-c3ccccc3)ns2)CC1`?
DRD3 antagonist: 9; TSHR antagonist: -10; B2AR arrestin: 0%; DRD3 agonist: -14

What do the screens show for `Cc1ccc(CNC(=O)C2CCCN(c3nn4cc(-c5ccc(C)cc5)nc4s3)C2)cc1` (centres undefined)?
DRD3 agonist: -3

How did CN(Cc1ccccc1)C(=O)c1cccc(NC(=O)Cc2ccc(NC(=O)C3CCN(C(=O)CCc4ccccc4)CC3)cc2)c1 do in these assays?
DRD3 antagonist: 44; DRD3 agonist: 78*
